Potency, outcome and activity change, positive = activation data for 8 compounds are collected here from PubChem BioAssay (Tox21).

Values without a mark were called inactive. Inconclusive results are not listed. Calls of active or inactive are those of the source. Unless noted, calls follow the shape of the dose curve; as a rule, active = well fitted curve in the direction sought with a large enough effect in the repeat runs; inconclusive = weak or mixed curves; inactive = no such curve, though single readings can be large; an effect the other way counts as inactive or inconclusive.

A short description of assay [1]: qHTS assay to identify small molecule agonists of the constitutive androstane receptor (CAR) signaling pathway - cell viability counter screen (AID 1224836). Also: nearly all actives have a fitted effect of over 45% in size. The gist of the method:
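Multiplexed viability check: HepG2-CYP2B6-hCAR cells, 15-point compound dosing, 0.75 uM PK11195 final, 23 h at 37 C, CellTiter-Fluor fluorescence.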
Background: In qHTS, concentration-response curves come from the screen itself.

Assay [2] concerns the target Nuclear receptor subfamily 1 group I member 3 (Homo sapiens) (UniProt Q14994). Description: qHTS assay to identify small molecule antagonists of the constitutive androstane receptor (CAR) signaling pathway (AID 1224838). Also: nearly all actives have a fitted effect of over 40% in size. The gist of the method:
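CITCO-stimulated (50 nM final) HepG2 cells stably transfected with hCAR and CYP2B6-2.2kb luciferase were exposed to compounds at 15 concentrations for 24 h at 37 C/5% CO2. A luciferase reagent was added and luminescence recorded after 30 min.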

A short description of assay [3]: qHTS assay to identify small molecule antagonists of the estrogen related receptor signaling pathway with the pleiotropic PPARgamma coactivator (PGC) from Tox21 10K library - cell viability counter screen (AID 1224840; active = well fitted cell-killing curve with a large enough effect in the repeat runs, not every such curve was filed as active; also: nearly all actives have a fitted effect of over 40% in size). The gist of the method: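 Viability counter screen, PGC/ERR cells: 17.5 h compound exposure at 37 C, CellTiter-Fluor fluorescence endpoint.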
A short description of assay [4]: qHTS assay to identify small molecule agonists of the estrogen related receptor signaling pathway with the pleiotropic PPARgamma coactivator (PGC) from Tox21 10K library (AID 1224842). Also: nearly all actives have a fitted effect of over 15% in size. The gist of the method:
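PGC/ERR reporter cell line, 2,000 cells per well, incubated 6 h at 37 C before 23 nL compound in DMSO was added. After 18 h at 37 C, One-Glo luminescence read following 30 min at room temperature.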

Assay [5] is described as follows: qHTS assay to identify small molecule agonists of the hypoxia (HIF-1) signaling pathway - cell viability counter screen (AID 1224844; calls by dose curve; also: nearly all actives have a fitted effect of over 50% in size). The gist of the method: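 Same wells as the HIF-1 reporter screen; ME-180 cells carrying HRE-bla, 17 hr treatment at 37C; CellTiter-Glo luminescence read after 30 min at room temperature.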
Assay [6] in a line: qHTS assay to identify small molecule agonists of H2AX (AID 1224845; active = well fitted activation curve with a large enough effect in the signal ratio in the repeat runs, not every such curve was filed as active; the % refers to the signal ratio). The gist of the method:
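Wild-type CHO-K1 cells, plated overnight, exposed 3hr at 37C to 15 concentrations (0.76% DMSO final). Lysed, then HTRF anti-pH2AX (S139) cryptate and anti-H2AX-d2 antibodies, 24 hr room temperature; 665/620 nm emission read.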

Assay [7] in a line: qHTS assay to identify small molecule agonists of the hypoxia (HIF-1) signaling pathway (AID 1224846; active = well fitted activation curve with a large enough effect in the signal ratio in the repeat runs, not every such curve was filed as active; the % refers to the signal ratio). The gist of the method: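 In ME-180 cells bearing an HRE-bla construct, 17 h treatment with DMSO-dissolved compounds at 37C was followed by CCF4-AM loading to quantify reporter induction.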
Assay [8] in a line: qHTS assay to identify small molecule agonists of H2AX - cell viability counter screen (AID 1224847; calls by dose curve; also: top concentration of the series differs between compounds; nearly all actives have a fitted effect of over 30% in size). The gist of the method: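 After overnight plating of 1000 CHO-K1 cells per well, a 15-concentration compound series was applied for 3 hr at 37C. Luminescence from CellTiter-Glo, read following 30 min at room temperature, reflected cell viability.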
The nature of assay [9]: qHTS assay to identify small molecule antagonists of the estrogen related receptor (ERR) signaling pathway from Tox21 library (AID 1224848). Also: nearly all actives have a fitted effect of over 50% in size. The gist of the method:
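Quantitative high-throughput format: ERR reporter cells (2,000/well) pre-incubated 6 h, treated 18 h at 37 C with compounds in DMSO alongside positive and negative controls, then read by ONE-Glo luminescence.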

Assay [10] in a line: qHTS assay to identify small molecule agonists of the estrogen related receptor (ERR) signaling pathway from Tox21 library (AID 1224849; calls by dose curve; also: nearly all actives have a fitted effect of over 15% in size). The conditions noted are these: ERR reporter cell line, ONE-Glo luciferase, 18 h; at 92.4 µM (top of the series) unless noted. The gist of the method: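 Reporter cells (ERR, NTP source) treated with Tox21 10K compounds 18 h, 37 C. Readout: ONE-Glo luminescence, 30 min RT.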

The nature of assay [11]: qHTS RealTime-Glo MT Cell Viability Assay in HepG2 cells - 24 hour (AID 1224867). Also: nearly all actives have a fitted effect of over 50% in size. The gist of the method: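 HepG2 cells were seeded at 600 cells/well together with NanoLuc luciferase and a cell-permeant prosubstrate, preincubated 5 h at 37 C/5% CO2, then pin-dosed with compounds in DMSO. Nonlytic luminescence from viable cells was read at each time point.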
Assay [12] can be described thus: A CellTox Green Cytotoxicity Assay to monitor cytotoxicity in HEK293 cells - 0 hour (AID 1224869). Also: nearly all actives have a fitted effect of over 50% in size. The gist of the method:
(§1)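 Homogeneous no-lysis format: HEK293 cell suspension mixed with CellTox Green reagent, seeded, incubated 5 h at 37 C/5% CO2, then dosed by pintool with compound in DMSO.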

A short description of assay [13]: A CellTox Green Cytotoxicity Assay to monitor cytotoxicity in HEK293 cells - 40 hour (AID 1224871). Also: nearly all actives have a fitted effect of over 45% in size. The gist of the method:
as §1

Assay [14] can be described thus: qHTS assay to identify small molecule antagonists of the constitutive androstane receptor (CAR) signaling pathway - cell viability counter screen (AID 1224837). Also: nearly all actives have a fitted effect of over 45% in size. The gist of the method: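 In quantitative HTS format, compounds at 15 concentrations were applied to HepG2 cells double-transfected with hCAR and CYP2B6-2.2kb under 50 nM CITCO stimulation; live-cell protease activity was read after 23 hr via CellTiter-Fluor.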

The nature of assay [15]: qHTS assay to identify small molecule antagonists of the estrogen related receptor signaling pathway with the pleiotropic PPARgamma coactivator (PGC) from Tox21 10K library (AID 1224841; call rule not given here). The gist of the method:
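In the PGC/ERR line, DMSO solutions of test chemicals are pin-delivered to 2,000 cells/well six hours after dispensing. Following eighteen hours' incubation, One-Glo reagent is added and luminescence recorded.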

In assay [16] the target is Thyrotropin receptor (Homo sapiens) (UniProt P16473). Description: qHTS assay to identify small molecule agonists of the thyroid stimulating hormone receptor (TSHR) signaling pathway (AID 1224843; calls by dose curve; also: nearly all actives have a fitted effect of over 45% in size). The gist of the method: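 Agonist-mode screen: TSHR HEK293 cells received test chemicals for half an hour at room temperature, then HTRF cAMP detection reagents for one hour prior to fluorescence measurement. Each chemical ran as a 15-concentration series, triplicated.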
Thyrotropin receptor (Homo sapiens), sequence (P16473 whole entry, looked up): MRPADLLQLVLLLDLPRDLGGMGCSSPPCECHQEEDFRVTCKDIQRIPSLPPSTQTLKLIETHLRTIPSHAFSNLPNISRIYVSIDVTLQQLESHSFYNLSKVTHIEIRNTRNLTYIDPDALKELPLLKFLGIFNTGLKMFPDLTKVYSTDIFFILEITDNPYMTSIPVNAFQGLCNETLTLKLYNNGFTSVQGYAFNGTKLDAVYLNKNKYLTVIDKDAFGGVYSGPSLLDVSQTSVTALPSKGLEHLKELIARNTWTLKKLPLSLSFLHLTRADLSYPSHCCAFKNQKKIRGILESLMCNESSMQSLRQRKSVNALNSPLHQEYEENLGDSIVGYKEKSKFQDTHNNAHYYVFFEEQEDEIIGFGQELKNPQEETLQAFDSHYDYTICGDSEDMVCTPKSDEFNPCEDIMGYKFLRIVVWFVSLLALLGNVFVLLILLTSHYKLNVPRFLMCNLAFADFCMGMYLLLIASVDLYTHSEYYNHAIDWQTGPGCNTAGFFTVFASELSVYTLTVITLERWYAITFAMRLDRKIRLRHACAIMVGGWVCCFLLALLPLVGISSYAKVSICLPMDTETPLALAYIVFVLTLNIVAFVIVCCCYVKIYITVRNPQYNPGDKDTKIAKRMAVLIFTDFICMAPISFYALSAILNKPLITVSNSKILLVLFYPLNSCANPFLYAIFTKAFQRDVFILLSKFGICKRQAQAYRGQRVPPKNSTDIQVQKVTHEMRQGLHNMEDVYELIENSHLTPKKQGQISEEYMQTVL

Assay [17] in a line: qHTS RealTime-Glo MT Cell Viability Assay in HEK293 cells - 32 hour (AID 1224868). The gist of the method: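 HEK293 cells were seeded at 600 cells/well together with NanoLuc luciferase and cell-permeant prosubstrate, preincubated 5 h at 37 C/5% CO2, then given compound in DMSO by pintool. Luminescence from viable-cell prosubstrate reduction was read repeatedly over 40 h.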

Assay [18] can be described thus: qHTS RealTime-Glo MT Cell Viability Assay in HepG2 cells - 40 hour (AID 1224870). Also: nearly all actives have a fitted effect of over 50% in size. The gist of the method: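 HepG2 cells (600/well) mixed with RealTime-Glo MT reagent, settled 5 h at 37 C/5% CO2 before compound addition. Nonlytic NanoLuc luminescence from viable-cell prosubstrate reduction read repeatedly during 40 h treatment at 37 C.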
Assay [19] deals with Nuclear receptor subfamily 1 group I member 3 (Homo sapiens) (UniProt Q14994). Kind of assay: qHTS assay to identify small molecule agonists of the constitutive androstane receptor (CAR) signaling pathway (AID 1224839). Also: nearly all actives have a fitted effect of over 15% in size. Also: potency is read from the fitted curve at half-maximal effect.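 As to activation: HepG2 cells stably carrying human CAR and a CYP2B6 luciferase reporter.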 The gist of the method: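 Using human hepatoma HepG2 cells engineered with hCAR and a CYP2B6-2.2kb reporter, 15-concentration compound series were incubated 24 h alongside PK11195 at 0.75 uM final, with luminescence quantified afterwards.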
Nuclear receptor subfamily 1 group I member 3 (Homo sapiens), sequence (Q14994 whole entry, looked up): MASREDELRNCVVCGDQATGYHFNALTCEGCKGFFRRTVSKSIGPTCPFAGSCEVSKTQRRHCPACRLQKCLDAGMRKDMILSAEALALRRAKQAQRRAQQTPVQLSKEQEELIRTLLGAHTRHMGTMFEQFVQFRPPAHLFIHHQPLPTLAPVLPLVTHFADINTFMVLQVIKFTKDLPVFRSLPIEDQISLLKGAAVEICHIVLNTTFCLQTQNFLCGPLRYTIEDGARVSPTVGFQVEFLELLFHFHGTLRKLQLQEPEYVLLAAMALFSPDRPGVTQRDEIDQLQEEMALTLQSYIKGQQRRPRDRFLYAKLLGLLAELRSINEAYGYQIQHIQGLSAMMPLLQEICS

In assay [20] the target is Luciferin 4-monooxygenase (Photinus pyralis) (UniProt P08659). Description: qHTS assay to identify small molecule inhibitors of firefly luciferase (AID 1224835). Also: nearly all actives have a fitted effect of over 25% in size. The gist of the method: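 Biochemical qHTS: compounds run as interplate titrations against purified firefly enzyme, with D-luciferin and ATP each at its KM concentration. Light output recorded by CCD imaging.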
Luciferin 4-monooxygenase (Photinus pyralis), sequence (P08659 whole entry, looked up): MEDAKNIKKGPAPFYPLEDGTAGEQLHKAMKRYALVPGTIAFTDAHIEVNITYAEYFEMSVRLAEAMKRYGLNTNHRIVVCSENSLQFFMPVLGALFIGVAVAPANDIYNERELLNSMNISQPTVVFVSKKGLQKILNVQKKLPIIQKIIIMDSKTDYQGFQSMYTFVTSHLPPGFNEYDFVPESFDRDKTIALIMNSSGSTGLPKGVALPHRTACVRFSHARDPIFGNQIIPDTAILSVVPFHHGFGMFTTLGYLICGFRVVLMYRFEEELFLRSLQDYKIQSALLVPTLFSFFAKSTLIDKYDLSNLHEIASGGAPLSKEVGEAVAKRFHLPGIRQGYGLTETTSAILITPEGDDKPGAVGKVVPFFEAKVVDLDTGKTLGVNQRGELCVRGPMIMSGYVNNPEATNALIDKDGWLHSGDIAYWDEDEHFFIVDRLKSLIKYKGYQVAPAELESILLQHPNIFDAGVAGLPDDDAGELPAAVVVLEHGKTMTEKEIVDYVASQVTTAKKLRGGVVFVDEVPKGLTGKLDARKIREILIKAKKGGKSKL
% is scaled to controls: 0 for no effect and ±100 for the full control effect.

Turning to `CC1COc2ccccc2N1` (stereo not given), the Potency entry in [1], in [8], in assay [9] and in assay [13] was “inactive” each time. Further, the result in [2], in assay [3], in assay [4], in [5], in assay [6] and in assay [7] was inactive. Besides, the result in assay [11] and in assay [12] was inactive. Also, in [10], the activity change, positive = activation is 13.7%.
With `BrCc1cccc(Oc2ccccc2)c1`, the Potency result in assay [1], in assay [14], in assay [15], in [16], in assay [8] and in [17] was “inactive” in each case. For the same compound, in [13], the Potency entry is “inactive”. The compound was called inactive in [2], in assay [3], in assay [4], in [5], in assay [6] and in [7]. Besides, the call in assay [11] and in [18] was inactive. The activity change, positive = activation in assay [10] is 0.526%.
For `CCCCCCCCCCl`, the Potency result in assay [1], in assay [14], in assay [8], in assay [9], in assay [17] and in assay [13] was “inactive” in each case. The result in assay [3], in [4], in assay [5], in assay [6], in assay [7] and in assay [11] was inactive. Moreover, in [12], the compound was called inactive. Besides, the activity change, positive = activation in assay [10] is 2.84%.
For the compound `Nc1ccc2cc(S(=O)(=O)O)cc(O)c2c1`, the Potency entry in assay [1], in [14], in assay [19], in assay [15], in assay [8] and in assay [9] was “inactive” throughout. Besides, the Potency entry in assay [17] and in [13] was “inactive” in each case. Also, the call in assay [2], in assay [3], in assay [4], in assay [5], in assay [7] and in assay [11] was inactive. For the same compound, the result in assay [18] was inactive. In addition, in assay [10], the activity change, positive = activation is 1.3%.
`Cc1cc2cc3c(C)cc(=O)oc3c(C)c2o1`: the Potency result in assay [1], in assay [14], in assay [16], in assay [8], in [9] and in assay [17] was “inactive” throughout. In addition, the Potency result in assay [13] is “inactive”. For the same compound, in assay [19], the Potency is 11.9 µM (active). The compound was called inactive in [3], in assay [4], in [5] and in assay [12]. For the same compound, in assay [10], the activity change, positive = activation is 7.29% [at 42.5 µM].
`CCN(CC)CC(=O)Nc1c(C)cccc1C`: the Potency result in assay [1], in assay [15], in assay [16], in assay [8] and in assay [13] was “inactive” in each case. Moreover, the compound was classed as inactive in assay [3], in [4], in assay [5], in [11], in assay [12] and in assay [18].
Turning to `CC(C)NCC(O)COc1cccc2[nH]ccc12` (stereo not given), the Potency result in assay [1], in [14], in [16], in assay [17] and in assay [13] was “inactive” each time. Further, the result in [3], in [5], in [6], in assay [11] and in assay [18] was inactive.
For the compound `CC(=O)Nc1ccc(S(=O)(=O)Nc2ccc([N+](=O)[O-])cc2)cc1`, the Potency result in [20], in assay [16], in assay [8], in assay [17] and in assay [13] was “inactive” each time. Also, the outcome in assay [2], in [5], in assay [6], in [7], in assay [11] and in [12] was inactive. Also, the outcome in assay [18] was inactive.
